Shown are actives, neighbours in structure and some others; about 5.3% of the full set was active somewhere.
IMPase cell inh – cell-permeable inhibitors of inositol monophosphatase (IMPase); inhibition (IP1 accumulation), % at 46.1 µM; 120,000 tested, under 10 active; CHO-M1 cells, IP1 accumulation, HTRF TR-FRET ratio; P97697; active means well fitted curve in the direction sought with a large enough effect in the signal ratio, not every such curve was filed as active; inconclusive means small, poorly fitted or top-dose-only effect, or a change in a side signal; inactive means no such curve, though single readings can be large or run the other way; the % refers to the signal ratio;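 further: cells stimulated with carbachol in lithium chloride buffer; higher means more IMPase inhibition seen as more IP1 and lower FRET ratio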
Target sequence (P97697 whole entry, looked up): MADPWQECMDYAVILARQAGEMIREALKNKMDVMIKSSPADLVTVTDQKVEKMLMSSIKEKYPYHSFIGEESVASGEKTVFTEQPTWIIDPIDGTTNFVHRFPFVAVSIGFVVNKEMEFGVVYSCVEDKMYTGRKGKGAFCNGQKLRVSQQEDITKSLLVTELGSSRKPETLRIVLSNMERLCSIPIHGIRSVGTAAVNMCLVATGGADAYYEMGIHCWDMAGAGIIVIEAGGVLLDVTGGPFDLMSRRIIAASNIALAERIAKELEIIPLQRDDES
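Cellular IMPase inhibition is scored as a rise in cytosolic IP1, detected by competitive TR-FRET between d2-labelled IP1 and a europium anti-IP1 antibody. M1-expressing CHO cells were stimulated with carbachol for 30 min at 37C, with lithium (50 mM LiCl) present in the buffer.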
IMPase Li cell – membrane-permeable IMPase blocker, potentiated with lithium | CHO-M1 cells, IP1 TR-FRET (IP-One), carbachol + lithium | Potency, µM (top dose mostly 59.4 µM), hits mostly inhibitors | 0.35% of 210,000 active;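 further: IP1 builds up when IMPase is blocked and the TR-FRET signal falls; nearly all actives have a fitted effect of over 50% in size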
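Steps: plate 2000 CHO-M1 cells per well and culture 16–30 h; add compound and lithium; incubate 30 min, 37C; add d2-IP1 tracer and Eu cryptate anti-IP1 antibody in lysis buffer; read after 10 min at room temperature.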
HPGD block – HPGD (human) dehydrogenase inhibition | purified HPGD, NADH fluorescence kinetic, PGE2 substrate | Potency, µM, actives largely listed as inhibitors | 4.3% of 150,000 active; active means well fitted inhibition curve with a large enough effect, not every such curve was filed as active; inconclusive means small, poorly fitted or top-dose-only effect, or another doubt; inactive means no such curve, though single readings can be large or run the other way
Target sequence (P15428 whole entry, looked up): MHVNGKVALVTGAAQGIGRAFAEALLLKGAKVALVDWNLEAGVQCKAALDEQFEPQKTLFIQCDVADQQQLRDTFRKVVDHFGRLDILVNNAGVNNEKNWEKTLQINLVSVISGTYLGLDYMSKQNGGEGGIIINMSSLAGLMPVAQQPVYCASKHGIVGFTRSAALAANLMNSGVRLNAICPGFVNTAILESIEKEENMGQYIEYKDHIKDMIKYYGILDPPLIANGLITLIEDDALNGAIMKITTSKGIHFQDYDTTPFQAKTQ
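NADH formation kinetics: reaction with 30 uM PGE2 and 1 mM NAD+ (final), 20 nM enzyme, Tris-HCl pH 8 with Tween 20, after 15 min compound preincubation at room temperature. Fluorescence change, last versus first of five reads.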
12-hLO inh – 12-hLO (ALOX12) enzyme inhibition; P18054; purified 12-hLO, xylenol orange hydroperoxide absorbance; Potency, µM (series often up to 57.1 µM), most hits filed as inhibitors; 0.12% of 150,000 active; AID 1452; further: nearly all actives have a fitted effect of over 55% in size
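Lipoxygenase turnover measured by absorbance at 573 and 405 nm after Fe-XO development. Human 12hLO 150 nM, arachidonate 40 uM, pH 7.0 Hepes buffer with detergent; 15 min compound preincubation, 30 min reaction.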
15-hLO-2 inh – 15-hLO-2 (ALOX15B) enzyme inhibition | AID 881 | 0.56% of 110,000 active | Potency, µM (series often up to 57.1 µM), usual class: inhibitors | O15296 | purified 15hLO-2, xylenol orange hydroperoxide absorbance; further: nearly all actives have a fitted effect of over 60% in size
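Purified human 15hLO-2 (50 nM) preincubated 15 min with compound, then 45 uM arachidonic acid for 90 min at RT in 25 mM Hepes pH 7.5, 0.01% Triton X-100. Hydroperoxide detected by Fe-xylenol orange; 573/405 nm absorbance ratio.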
PNC assembly inh – blocks assembly of the perinucleolar compartment; AID 2417; PC3M PTB-GFP, PNC prevalence imaging, 16 h; active compounds read low; activity change (PNC), negative = inhibition, % at 10 µM; 3.1% of 140,000 active;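 active means readout at or below -70, meaning at least 70% loss of cells showing the perinucleolar compartment, a nuclear body marking cancer cells; inconclusive means readout between -30 and a set limit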
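Compounds are pinned in duplicate onto adhered PC3M cells stably expressing GFP-tagged PTB and incubated 16 h at 37 C. Cells are then fixed, nuclei stained with Hoechst, and PNC-positive cells counted.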
Numbers stand for hits; [ ] = remark or other dose. Unless noted, the call rests on the fitted dose curve; in most records, active means well fitted curve in the direction sought with a large enough effect; inconclusive means small, poorly fitted or top-dose-only effect, or another doubt; inactive means no such curve, though single readings can be large; an effect the other way counts as inactive or inconclusive.

How did Cn1cnnc1Sc1nc2c(c(=O)n(C)c(=O)n2C)n1Cc1ccccc1Cl do in these assays?
IMPase cell inh: inactive; IMPase Li cell: inactive; HPGD block: inactive; 12-hLO inh: inactive; PNC assembly inh: -92

How did CCOC(=O)CSc1nc2cc(OCC)ccc2cc1C#N do in these assays?
IMPase cell inh: inactive; IMPase Li cell: inconclusive; HPGD block: inconclusive; 12-hLO inh: inactive; 15-hLO-2 inh: inactive; PNC assembly inh: inactive

How did CC1CCCCC1NC(=O)c1cncc(Br)c1 (stereo not drawn) do in these assays?
IMPase cell inh: inactive; IMPase Li cell: inactive; HPGD block: inactive; 12-hLO inh: inactive; 15-hLO-2 inh: inactive; PNC assembly inh: -81

How did Cc1nn(C)c(=O)n1-c1ccccc1 do in these assays?
IMPase Li cell: inactive

What do the screens show for `CCOC(=O)C(NC(=O)N(C)C)(Nc1sc(C)c(CC)c1C#N)C(F)(F)F` (stereo not drawn)?
IMPase Li cell: inactive; HPGD block: 14.1µM; 12-hLO inh: inactive; PNC assembly inh: inactive

Results for Cc1c(CNC(=O)c2cnn3c2NC(c2ccc(Br)cc2)CC3C(F)(F)F)cnn1C (stereo not drawn) ?
IMPase cell inh: inactive; IMPase Li cell: inactive; HPGD block: inactive; 12-hLO inh: inactive; 15-hLO-2 inh: inactive; PNC assembly inh: -123

Results for CC(=O)Nc1ccc(S(=O)(=O)NC2(C(F)(F)F)C(=O)Nc3c2c(=O)n(C)c(=O)n3C)cc1 (stereo not drawn) ?
IMPase cell inh: inactive; IMPase Li cell: inactive; HPGD block: 20µM; 12-hLO inh: inactive; 15-hLO-2 inh: inactive; PNC assembly inh: inconclusive

Results for CC12CCC(c3nnc(SCc4ccc(Cl)cc4)nc31)C2(C)C (stereo not drawn) ?
IMPase cell inh: inactive; IMPase Li cell: inactive; HPGD block: inactive; 12-hLO inh: inactive; PNC assembly inh: inactive

Results for CCOC(=O)Cn1c(=NC(=O)C2COc3ccccc3O2)sc2cc(S(N)(=O)=O)ccc21 (stereo not drawn) ?
IMPase Li cell: inactive; HPGD block: inactive; 12-hLO inh: inactive; PNC assembly inh: -134.0

How did Nc1nc(-c2ccc(Cl)c(Cl)c2)c(-c2ccncc2)s1 do in these assays?
IMPase Li cell: inactive; HPGD block: inconclusive; 12-hLO inh: inactive; 15-hLO-2 inh: inactive

What do the screens show for `Brc1cccc(-c2cnc3n2CCCCC3)c1`?
IMPase cell inh: inactive; IMPase Li cell: inactive; HPGD block: inconclusive; 12-hLO inh: inactive; 15-hLO-2 inh: inactive; PNC assembly inh: inactive

Results for COc1cccc(NC(=O)CCC(=O)Nc2cccc(OC)c2)c1 ?
IMPase Li cell: inactive; HPGD block: inactive; 12-hLO inh: inactive; PNC assembly inh: inactive

What do the screens show for `COc1cc2nc(N(C)CCCNC(=O)[C@@H]3CCCO3)nc(N)c2cc1OC`?
IMPase cell inh: inactive; IMPase Li cell: inactive; HPGD block: inconclusive; 12-hLO inh: inactive; 15-hLO-2 inh: inactive

What do the screens show for `CCOc1cc2[nH]c(=O)n(CCCC(=O)N(C)Cc3ccccc3)c(=O)c2cc1OCC`?
IMPase Li cell: inactive

What do the screens show for `N[C@@H](CSS(=O)(=O)O)C(=O)O`?
IMPase cell inh: inactive; IMPase Li cell: inactive; HPGD block: 28µM; 12-hLO inh: inactive; 15-hLO-2 inh: inactive

How did O=C(COc1ccc(Cl)cc1Cl)Nc1ccccn1 do in these assays?
IMPase cell inh: inactive; IMPase Li cell: inactive; HPGD block: 2µM; 12-hLO inh: inactive; 15-hLO-2 inh: inactive; PNC assembly inh: inactive

What do the screens show for `CCCCNC(=O)CC1Nc2cc(C)c(C)cc2NC1=O` (stereo not drawn)?
IMPase cell inh: inactive

Results for Cc1ccc(C(=O)Nc2ccc3oc(-c4cccnc4)nc3c2)c(Cl)c1 ?
IMPase cell inh: inactive
